“And” between values parts separate entries of the source, which are not always exact repeats. Equal entries are not always repeated. Unmarked numbers belong to inactive results. Inconclusive results are not listed. Where a call stands in place of a potency, no number is given. The source made the active and inactive calls. Unless noted, calls come from the whole dose curve; as a rule, active = well fitted curve in the direction sought with a large enough effect in the repeat runs; inconclusive = weak or mixed curves; inactive = no such curve, though single readings can be large; an effect the other way counts as inactive or inconclusive.
How the values were obtained:
[1] = qHTS assay for small molecule agonists of the p53 signaling pathway (AID 651631; calls by dose curve; note: nearly all actives have a fitted effect of over 15% in size)
How it was run: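 Stably transfected HCT-116 cells (beta-lactamase behind p53 response elements) get compounds after a 5 h settling period; 16 h later at 37 °C, FRET substrate is loaded and fluorescence read after 2 h.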

[2] = qHTS assay for small molecules that induce genotoxicity in human embryonic kidney cells expressing luciferase-tagged ATAD5 (AID 651632); note: nearly all actives have a fitted effect of over 15% in size
How it was run: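 Concentration-response screen for ATAD5 upregulation in HEK293T luciferase reporter cells; 16 hr treatment at 37C, then luminescence after 30 min with Amplite at room temperature.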

[3] = qHTS assay for small molecule agonists of the p53 signaling pathway - cell viability (AID 651633; calls by dose curve;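 note: p53RE-bla HCT reporter cells with a stable beta-lactamase p53 reporter; series mostly up to about 83 µM; nearly all actives have a fitted effect of over 30% in size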)
How it was run: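 Viability counter-read: CellTiter-Glo luminescence (30 min, room temperature) in the same p53RE-bla plates. These plates had been exposed to compounds for 16 h at 37 C.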

[4] = qHTS assay for small molecules that induce genotoxicity in human embryonic kidney cells expressing luciferase-tagged ATAD5 - cell viability (AID 651634; calls by dose curve; note: nearly all actives have a fitted effect of over 25% in size)
How it was run: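 15.5 hr compound or vehicle exposure of HEK293T cells expressing luciferase-tagged ATAD5 at 37C; live-cell protease activity is read by fluorescence after 30 min of CellTiter-Fluor.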

[5] = qHTS assay for small molecule disruptors of the mitochondrial membrane potential - cell viability (AID 720634; calls by dose curve; note: nearly all actives have a fitted effect of over 20% in size; note: potency is the fitted concentration of half-maximal effect)
How it was run: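 In this qHTS format, HepG2 cells plated overnight were pinned with compound, incubated 1 hr, and assayed for ATP luminescence with CellTiter-Glo after m-MPI dye addition.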

[6] = qHTS assay for small molecule disruptors of the mitochondrial membrane potential (AID 720635); note: potency is the fitted concentration of half-maximal effect
How it was run: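 Mitochondrial membrane potential tracked with Mito-MPS dye, red aggregates (ex 540/em 590 nm) against green monomers (ex 490/em 535 nm). Compound treatment 1 hr at 37C, dye 30 min in HepG2.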

[7] = qHTS assay to test for compound auto fluorescence at 590 nm (red) in HepG2 cells (AID 720674)
How it was run: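 Red autofluorescence (Ex/Em 540/590 nm, Rose Bengal sodium equivalents) was measured in HepG2 cells, 2,000 per well in MEM plus 10% FBS, plated overnight at 37 C. Readings were taken 1 hr after adding 23 nL compound or DMSO, at 37 C and 5% CO2.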

[8] = qHTS assay to test for compound auto fluorescence at 460 nm (blue) in HEK293 cells (AID 720678)
How it was run: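 After cell attachment (4-5 hr, 37C), compounds were pinned onto HEK293 monolayers in 10% dialyzed FBS medium. The blue channel (405/460 nm) was read following overnight culture. Equivalency was calculated against triamterene.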

[9] = qHTS assay to test for compound auto fluorescence at 590 nm (red) in HEK293 cells (AID 720679)
How it was run: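 Plates of HEK293 cells (10% dialyzed FBS) are treated with 23 nL compound or DMSO vehicle after a 4-5 hr attachment period, incubated overnight at 37C, and read for red fluorescence at 540/590nm.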

[10] = qHTS assay to test for compound auto fluorescence at 535 nm (green) in HepG2 cells (AID 720675)

Row | Structure (SMILES) | Potency [1] | Potency [2] | Potency [3] | Potency [4] | Potency [5] | Potency [6] | outcome [7] | outcome [8] | outcome [9] | outcome [10] | fluorescence, relative to Rose Bengal [7] | fluorescence, % of fluorescein control [10] | fluorescence, % of triamterene [8] | fluorescence, % of fluorescent control [9]
1 | CN1C[C@@H](NS(=O)(=O)N(C)C)C[C@@H]2c3cccc4c3c(cn4C)C[C@H]21 | inactive | inactive | inactive | inactive | inactive | inactive | inactive | inactive | inactive |  |  |  |  | 
2 | CC(=O)CCc1ccc2c(c1)OCO2 | inactive | inactive | inactive | inactive | inactive | inactive | inactive | inactive | inactive | inactive |  |  |  | 
3 | OC(c1ccccc1)(c1ccccc1)C1CCNCC1 | inactive | inactive | inactive | inactive | inactive | inactive |  |  |  |  | 0.0965% [at 18.6 µM] | 0.0225% [at 18.6 µM] | -0.0368% [at 18.6 µM] | -0.0312% [at 18.6 µM]
4 | CCCSC(=O)N(CCC)CCC | inactive | inactive | inactive | inactive | inactive | inactive | inactive | inactive | inactive | inactive |  |  |  | 
5 | CC1CCCCC1NC(=O)Nc1ccccc1 (stereo not given) | inactive | inactive | inactive | inactive | inactive | 21.7 µM (active) | inactive | inactive | inactive | inactive |  |  |  | 
6 | CCN(CC)C(=O)[C@@H]1C=C2c3cccc4[nH]cc(c34)C[C@H]2N(C)C1 | inactive | inactive | inactive | inactive | inactive | 8.98 µM (active) and 6.68 µM (active) | inactive |  | inactive | inactive |  |  |  | 
7 | Cc1cccc(C#N)c1 | inactive | inactive | inactive | inactive | inactive |  | inactive | inactive | inactive | inactive |  |  |  | 
8 | CCC1(c2ccccc2)C(=O)N=C(O)NC1=O (stereo not given) | inactive | inactive | inactive | inactive | inactive | inactive | inactive | inactive | inactive | inactive |  |  |  | 
9 | ClCC(Cl)Cl | inactive | inactive | inactive | inactive | inactive | inactive | inactive | inactive | inactive | inactive |  |  |  | 
10 | CCS(=O)(=O)C(C)(C)S(=O)(=O)CC | inactive | inactive | inactive | inactive | inactive | inactive | inactive |  | inactive | inactive |  |  |  | 
11 | [O]=[Cd] | inactive | inactive | inactive | inactive | inactive | inactive | inactive |  | inactive | inactive |  |  |  | 
12 | COP(=S)(OC)Oc1ccc(S(N)(=O)=O)cc1 | inactive | inactive | inactive | inactive | inactive | inactive | inactive |  | inactive | inactive |  |  |  | 
13 | Cc1nnc2n1-c1sc(CCC(=O)N3CCOCC3)cc1C(c1ccccc1Cl)=NC2 | inactive | inactive | inactive | inactive | inactive |  | inactive | inactive | inactive | inactive |  |  |  | 
14 | CSc1nc(N=[N+]=[N-])nc(NC(C)C)n1 | inactive | inactive | inactive | inactive |  | inactive | inactive | inactive | inactive | inactive |  |  |  | 
15 | Cc1cc(C)nc(Nc2ccccc2)n1 | inactive | inactive | inactive | inactive | inactive |  | inactive | inactive | inactive | inactive |  |  |  | 
16 | COc1cc(OC)nc(Oc2cccc(Oc3nc(OC)cc(OC)n3)c2C(=O)O)n1 | inactive | inactive | inactive | inactive | inactive |  | inactive | inactive | inactive | inactive |  |  |  | 
17 | CC1=NNC(=O)N(/N=C/c2cccnc2)C1 | inactive | inactive |  | inactive | inactive | inactive | inactive | inactive | inactive | inactive |  |  |  | 
18 | N#CC(Cl)(Cl)Cl | inactive | inactive | inactive | inactive | inactive |  | inactive | inactive | inactive | inactive |  |  |  | 
19 | C[C@H]1CCC[C@H](O)CCCCCc2cc(O)cc(O)c2C(=O)O1 | inactive | inactive | inactive |  | 26.6 µM (active) | 9.44 µM (active) and 6.91 µM (active) | inactive |  | inactive | inactive |  |  |  | 
20 | ClC(Cl)C(Cl)Cl | inactive | inactive | inactive | inactive | inactive |  | inactive | inactive | inactive | inactive |  |  |  | 
21 | COc1ccc(C(=O)N2CCCC2=O)cc1 | inactive | inactive | inactive | inactive |  |  | inactive | inactive | inactive | inactive |  |  |  | 
22 | CCCCP(CCCC)CCCC | inactive | inactive | inactive | inactive |  |  | inactive | inactive | inactive | inactive |  |  |  | 
23 | C#C[C@]1(O)C=C[C@H]2[C@@H]3CCC4=CC(=O)CC[C@@H]4[C@H]3CC[C@@]21CC | inactive | inactive | inactive | inactive | inactive |  | inactive | inactive | inactive | inactive |  |  |  | 

Source: PubChem BioAssay (Tox21)
